About 83,000 compounds went through this panel and 20% of them were active in at least one assay; those are over-represented in the sample as a whole.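 Single-dose data. Exposure time 48 hours. Values below 10 considered active.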 Values without a mark were called inactive. The source made the active and inactive calls.
Assays:
Experiment in all cases: NCI-60 one-dose screen, 48 h (100 = growth as untreated, 0 = no growth, -100 = all killed)
Settings in all cases: 10 µM unless noted
NCI-H23 lung = tested on: NCI-H23 lung
NCI-H226 lung = tested on: NCI-H226 lung
NCI-H322M lung = tested on: NCI-H322M lung
HOP-62 NSCLC = tested on: HOP-62 NSCLC
NCI-H460 lung = tested on: NCI-H460 lung
HOP-92 NSCLC = tested on: HOP-92 NSCLC
A549/ATCC NSCLC = tested on: A549/ATCC NSCLC
786-0 renal = tested on: 786-0 renal
COLO 205 colon = tested on: COLO 205 colon

SMILES	growth (NCI-H23 lung)	growth (NCI-H226 lung)	growth (NCI-H322M lung)	growth (HOP-62 NSCLC)	growth (NCI-H460 lung)	growth (HOP-92 NSCLC)	growth (A549/ATCC NSCLC)	growth (786-0 renal)	growth (COLO 205 colon)
O=C1/C(=C/c2ccc(F)cc2)Cc2ccccc21	99.7%	94.2%	95.2%	96.2%	103%	80.4%	91.7%	96%	115%
COc1cc(C2=NN(C=O)C(c3cccc(Nc4ccnc5cc(Cl)ccc45)c3)C2)cc(OC)c1OC (stereo unspecified)	77%	68.9%	91.1%	73%	83.4%	53.9%	61.8%	65.2%	66.1%
N#Cc1c(-c2ccccc2)cc(-c2ccccc2)n(CC(=O)O)c1=O	70.2%	75.2%	96.9%	53.8%	40.7%	61.7%	51.9%	62.9%	68.4%
CC(=O)Nc1cc2c3c(cccc3c1)-c1ccccc1-2	89.1%	37.4%	79.9%	103%	64.4%	78.9%	34%	50.4%	107%
O=C(/C=C/c1c(-c2ccccc2)[nH]c2ccccc12)S(=O)(=O)c1ccccc1	73%	69.1%	93%	69.3%	43.8%	47.8%	25.7%	74.4%	80.6%
COc1ccc(C2=NN(C(N)=S)C(c3ccc4c(c3)OCO4)C2)cc1 (stereo unspecified)	26.7%	58.2%	25.6%	46.7%	42.6%	54%	58.6%	30.6%	56.5%
O=c1c2c(=NCCCN3CCCC3)cc3c(=O)n(CCCN4CCCC4)c(=O)c4c(NCCCN5CCCC5)cc(c(O)n1CCCN1CCCC1)c2c4-3	-2.37% (active)	-26.3% (active)	-29.5% (active)	-13.7% (active)	-32.1% (active)	0.433% (active)	7.79% (active)	-13.9% (active)	-68.4% (active)
COC(=O)[C@H](Cc1cn(C)cn1)NC(=O)[C@H](Cc1ccccc1)NC(=O)Nc1cc(C(F)(F)F)cc(C(F)(F)F)c1	-83.3% [100 µM] (active)	-50.9% [100 µM] (active)	-94.2% [100 µM] (active)	-97.4% [100 µM] (active)	-50% [100 µM] (active)	-97.3% [100 µM] (active)	-85.6% [100 µM] (active)	-91.4% [100 µM] (active)	-82.1% [100 µM] (active)
Nc1c(C(=O)Nc2cccc(Cl)c2)sc2nc3c(cc12)C(O)CCC3 (stereo unspecified)	29.8%	62.3%	62.3%	46.8%	11.2%	13.6%	24.7%	53.3%	5.9% (active)
O=C1/C(=C/c2ccccc2Cl)CCc2ccccc21	102%	106%	101%	106%	104%	90.7%	83.5%	102%	115%
CCc1nn2c(-c3ccc(Cl)cc3C)c(-c3cc(OC)c(OC)c(OC)c3)nc2s1	88.9%	87%	69.7%	84.7%	84.8%	58.1%	82.7%	72.9%	81.2%
COc1ccc(-c2ccc(O)c(C(=O)/C=C/c3cc(OC)c(OC)c(OC)c3)c2)cc1	72.7%	99.1%	81.8%	103%	79.9%	56%	80.5%	99.4%	83.7%
CCCCNCCCN(CCCC)CCCNCCCC	104%	97.3%	99.5%	94.9%	101%	41.5%	95.4%	103%	100%
COc1cc(NC(=O)NCc2ccco2)ccc1-c1ccc(NC(=O)NCc2ccco2)cc1OC	49.4%	14.1%	49.5%	33.8%	35.8%	23%	34.6%	40.1%	64.9%
